A short description of assay [1]: qHTS for inhibitors of Wild type Zika virus screened against the NCATS CANVASS Library (AID 1347396). The method, boiled down: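 Luminescent CellTiter Glo read-out of virus-induced cytotoxicity, 72 h post-infection, in Vero 766 cells. Compounds were tested at 11 concentrations; uninfected, vehicle-treated wells defined 100% inhibition.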
The nature of assay [2]: Viability qHTS for inhibitors of the SERCaMP assay screened against the NCATS CANVASS Library (AID 1347400). The method, boiled down:
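CellTiter-Glo luminescence readout after 48 h compound exposure (11-pnt qHTS series) of SH-SY5Y-GLuc SERCaMP MJH297 cells seeded at 1000 cells/well; bortezomib positive control.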
On the technique in general: qHTS replaces the single test concentration by a dilution series.

Assay [3] is described as follows: Redox Reaction Profiling qHTS: Assay Interference Panel against the NCATS CANVASS Library (AID 1347401). In short, it runs like this: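 Fluorescence read-out (525 nm excitation, 598 nm emission) at time zero and after 15 min in the dark tracked resorufin formation. Mix: 5 uM resazurin, 200 uM DTT, HEPES pH 7.3 buffer with NaCl.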
Assay [4] is described as follows: qHTS for inhibitors of Rabies Virus screened against the NCATS CANVASS Library (AID 1347402; calls by dose curve).
The nature of assay [5]: qHTS to identify inhibitors of the type 1 interferon - major histocompatibility complex class I in skeletal muscle: primary screen against the NCATS Pharmaceutical Collection (AID 1347407). In short, it runs like this: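 Immortalized human myoblasts (C25cl48) with HiBiT knocked into endogenous HLA-B*08:01 were stimulated with 4 ng/ml IFN-beta and treated with compounds (8-point, 1:5, top 46 uM final) for 24 h at 37 C; HiBiT lytic luminescence read.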

Assay [6] addresses Protein phosphatase 1D (Homo sapiens) (UniProt O15297). Nature of the assay: RapidFire Mass Spectrometry qHTS Assay for Modulators of WT P53-Induced Phosphatase 1 (WIP1) (AID 1347424). The method, boiled down:
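RapidFire MS readout of dephosphorylated VEPPL-S-QETFS product, with 1 uM isotope-labelled peptide standard. Reaction: 10 nM WIP1, 2 uM phosphopeptide substrate, 5 min, room temperature, after 1 h compound preincubation; stopped with 0.5% formic acid.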

Assay [7] has the same target. Description: Rhodamine-PBP qHTS Assay for Modulators of WT P53-Induced Phosphatase 1 (WIP1) (AID 1347425). In short, it runs like this: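 The read-out is the change in Rhodamine-PBP fluorescence (f1 - f0, ex 525/em 598 nm) as Pi is released, read each minute for 11 min. Final reaction: 5 nM WIP1, 10 uM phosphopeptide VEPPL-pS-QETFS, 10 uM Rh-PBP, 50 mM Tris-HCl pH 7.5, 30 mM MgCl2. Compound was preincubated with enzyme for 1 hour at room temperature.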

A short description of assay [8]: Primary qHTS for inhibitors of SARS-S pseudo-typed particle cell entry (AID 1479145; calls by dose curve).
Assay [9] in a line: Primary qHTS for Huh7 cytotoxicity: counterscreen for inhibitors of MERS-S pseudotyped particle cell entry (AID 1479147; calls by dose curve).
Assay [10] can be described thus: Primary qHTS for inhibitors of MERS-S pseudo-typed particle cell entry (AID 1479149; calls by dose curve).
A short description of assay [11]: Primary qHTS for Vero E6 cytotoxicity: counterscreen for inhibitors of SARS-S pseudo-typed particle cell entry (AID 1479150; calls by dose curve).
Assay [12] is described as follows: qHTS to identify inhibitors of the type 1 interferon - major histocompatibility complex class I in skeletal muscle: primary screen against the NCATS LOPAC collection (AID 1347405). In short, it runs like this: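 HLA-B HiBiT myoblasts, IFN-b 4 ng/ml, dexamethasone-free medium; compounds 7-pt 1:4.3 titration, top 46 uM final; 24 h at 37 C; Nano-Glo HiBiT lytic reagent, 10 min RT, luminescence.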

Assay [13] can be described thus: Validation qHTS assay for inhibitors of Activation Induced Cytidine Deaminase (AID): UDG Counterscreen signal (AID 1347427). The method, boiled down: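 Fluorescence at 560 nm excitation, 665 nm emission reports UDG signal after 250 mM NaOH (2x) addition and 30 min. Enzymes (AID 1 uM, UDG 2 U/mL, at 4/3x) preincubated 10 min with compound, then 4 h with 4x 250 nM DJC20/DJC23 substrate at room temperature.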

Assay [14] concerns the target Single-stranded DNA cytosine deaminase (Homo sapiens) (UniProt Q9GZX7). Description: Validation qHTS assay for inhibitors of Activation Induced Cytidine Deaminase (AID): AID signal (AID 1347429). The method, boiled down: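 AID+UDG coupled FRET deamination; cpds up to 114 uM final; DJC20/DJC23 substrate, 4 hr RT; NaOH stop, 30 min RT; read Ex 540/Em 590.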
Assay [15] can be described thus: Primary qHTS for inhibitors of La Crosse Virus (LACV) - induced cell death in SH-SY5Y cells (AID 1508616). The method, boiled down:
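Cytopathicity rescue screen: compounds pinned onto SH-SY5Y cells, which are then infected with LACV (MOI 0.01) and held 6 days at 37C. Percent activity is scaled between infected DMSO control and uninfected DMSO control.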

Structures are written as SMILES. Unmarked numbers belong to inactive results. Inconclusive results are not listed. Active and inactive are the calls of the source. Unless noted, calls come from the whole dose curve; as a rule, active = well fitted curve in the direction sought with a large enough effect; inconclusive = small, poorly fitted or top-dose-only effect, or another doubt; inactive = no such curve, though single readings can be large; an effect the other way counts as inactive or inconclusive.

Chain of Single-stranded DNA cytosine deaminase (Homo sapiens) (Q9GZX7 whole entry, looked up): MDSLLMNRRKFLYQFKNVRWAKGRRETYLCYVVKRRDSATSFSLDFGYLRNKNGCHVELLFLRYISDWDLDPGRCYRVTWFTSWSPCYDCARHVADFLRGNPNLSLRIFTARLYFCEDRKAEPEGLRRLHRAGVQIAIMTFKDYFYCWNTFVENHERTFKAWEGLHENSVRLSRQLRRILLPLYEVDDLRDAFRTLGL
Chain of Protein phosphatase 1D (Homo sapiens) (O15297 whole entry, looked up): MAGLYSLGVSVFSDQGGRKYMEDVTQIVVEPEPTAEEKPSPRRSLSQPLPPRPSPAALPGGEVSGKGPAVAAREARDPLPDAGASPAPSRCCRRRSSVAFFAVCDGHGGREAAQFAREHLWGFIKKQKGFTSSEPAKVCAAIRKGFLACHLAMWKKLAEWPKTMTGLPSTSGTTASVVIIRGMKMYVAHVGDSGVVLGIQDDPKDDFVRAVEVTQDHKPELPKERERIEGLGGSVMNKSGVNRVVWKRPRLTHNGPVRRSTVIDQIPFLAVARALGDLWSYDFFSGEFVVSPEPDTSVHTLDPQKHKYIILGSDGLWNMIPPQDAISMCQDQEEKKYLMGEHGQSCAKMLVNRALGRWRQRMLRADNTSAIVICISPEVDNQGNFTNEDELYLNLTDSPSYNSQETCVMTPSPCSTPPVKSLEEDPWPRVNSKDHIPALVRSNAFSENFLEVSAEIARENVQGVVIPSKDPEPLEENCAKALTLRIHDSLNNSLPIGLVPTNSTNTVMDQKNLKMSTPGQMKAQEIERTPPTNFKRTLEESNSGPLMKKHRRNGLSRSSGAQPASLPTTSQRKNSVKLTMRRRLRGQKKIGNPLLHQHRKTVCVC

With `NCCc1c[nH]c2ccc(O)cc12`, the compound was classed as inactive in [1], in assay [2], in [3] and in assay [4].
Turning to `NCCc1c[nH]c2ccccc12`, the call in assay [1], in assay [2], in [3] and in assay [4] was inactive.
As to `CC(Cc1ccc(O)cc1)NCC(O)c1cc(O)cc(O)c1` (stereo not given), the compound was called inactive in [5] and in assay [7]. The Potency result in assay [6], in assay [8], in assay [9], in [10] and in [11] was “inactive” throughout.
On to `CC1=C(C(=O)O)N2C(=O)[C@@H](N)[C@H]2SC1`, for which the activity change, negative = inhibition in assay [5] is -3.5% [at 19 µM]; in assay [6] it was 5.52% [at 26.6 µM]; in assay [7], 6.57% [at 23.8 µM].
For `Nc1ccc(Sc2ccc(N)cc2)cc1`, the outcome in [5] was inactive. For the same compound, the Potency result in assay [6] was “inactive”.
`O=C(O)C(Cl)Cl`: the call in assay [5] and in assay [7] was inactive. For the same compound, the Potency entry in [6] was “inactive”.
As to `C=CC(=O)NCNC(=O)C=C`, the result in assay [5] and in assay [7] was inactive. Besides, in assay [6], the Potency entry was “inactive”.
Regarding `Fc1cc(Br)ccc1CBr`, the compound was classed as inactive in [5] and in assay [7]. In [6], the Potency entry was “inactive”.
On to `COc1ccc(C(c2ccc(OC)cc2)C(Cl)(Cl)Cl)cc1`, for which the outcome in assay [5] and in [7] was inactive. Further, in assay [6], the Potency entry was “inactive”.
As for `C[N+]1(C)C2CCC1CC(OC(=O)C(CO)c1ccccc1)C2` (stereo not given), the Potency result in assay [12] was “inactive”. Moreover, the compound was classed as inactive in assay [13], in assay [14] and in [15].
`CC(=O)[C@H]1CCC2C3CC[C@H]4C[C@H](O)CC[C@]4(C)C3CC[C@@]21C` (stereo not given in full): the Potency entry in [12] was “inactive”. Further, the compound was classed as inactive in assay [13], in [14] and in [15].
With `CCCN(CCC)[C@@H]1CCc2ccc(O)cc2C1`, the Potency result in assay [12] was “inactive”. Besides, the result in assay [13], in [14] and in assay [15] was inactive.
Turning to `O=[N+]([O-])c1cc([N+](=O)[O-])c2ccccc2c1`, the compound was called inactive in [5] and in [7]. For the same compound, the Potency result in [6] was “inactive”.
Regarding `OCCCBr`, the compound was called inactive in [5] and in assay [7]. Besides, the Potency result in [6] was “inactive”.
With `O=C(Cc1ccc(Cl)c(Cl)c1)N1CCCCC1CN1CCCC1` (stereo not given), in assay [12], the Potency result is “inactive”. Also, the result in assay [13], in assay [14] and in assay [15] was inactive.
For the compound `Cn1cnc(CCN)c1`, the Potency result in assay [12] is “inactive”. Further, the compound was classed as inactive in assay [13], in assay [14] and in assay [15].
On to `S=C(SSC(=S)N1CCCCC1)N1CCCCC1`, for which the outcome in assay [5] and in [7] was inactive. Further, the Potency entry in assay [6] was “inactive”.
In the case of `Clc1cnc(Oc2ccc(Oc3ncc(Cl)cc3Cl)cc2)c(Cl)c1`, the Potency result in assay [12] was “inactive”. For the same compound, the compound was called inactive in [13] and in [14].
As to `NC(=NCCC[C@H](N)C(=O)O)N[N+](=O)[O-]`, the Potency entry in assay [12] is “inactive”. Besides, the compound was called inactive in assay [13], in [14] and in assay [15].
With `C[N+](C)(C)CC(=O)O`, the Potency result in assay [12], in assay [8], in assay [9], in assay [10] and in assay [11] was “inactive” in each case.
For `C[C@]12N[C@H](Cc3ccccc31)c1ccccc12`, the Potency result in assay [12] was “inactive”. Moreover, the outcome in assay [13], in assay [14] and in assay [15] was inactive.
For `Cc1ccc(Cl)c(O)c1`, the compound was called inactive in [5] and in assay [7]. For the same compound, the Potency result in assay [6] was “inactive”.
On to `CS(=N)(=O)CC[C@H](N)C(=O)O` (stereo not given in full), for which the Potency result in [12] is “inactive”. Further, the result in assay [13], in assay [14] and in assay [15] was inactive.
`COC(=O)c1cncn1C(C)c1ccccc1` (stereo not given): the compound was classed as inactive in assay [5] and in assay [7]. For the same compound, the Potency result in [6], in assay [8], in assay [9], in assay [10] and in assay [11] was “inactive” throughout.
For `c1ccc(C2(c3ccccc3)CC2C2=NCCN2)cc1` (stereo not given), the Potency result in assay [12], in assay [9], in [10] and in assay [11] was “inactive” throughout. The compound was called inactive in [13], in assay [14] and in [15].
As for `Nc1ccc(Cl)cc1`, the outcome in assay [5] and in [7] was inactive. The Potency entry in assay [6] is “inactive”.
Take `O=S(=O)(O)C(F)(F)C(F)(F)C(F)(F)C(F)(F)F`: the compound was classed as inactive in assay [5] and in assay [7]. Also, the Potency result in [6] was “inactive”.
Turning to `COCCOCCO`, the compound was called inactive in assay [5] and in assay [7]. Further, in assay [6], the Potency entry is “inactive”.
For `CC(C)(C)C(O)C(Oc1ccc(Cl)cc1)n1cncn1` (stereo not given), the call in assay [5] and in [7] was inactive. Further, in assay [6], the Potency entry is “inactive”.
Take `O=S(=O)(O)C(F)(F)C(F)(F)C(F)(F)C(F)(F)C(F)(F)C(F)(F)C(F)(F)C(F)(F)F`: the compound was classed as inactive in [5]. The Potency in assay [6] was 1580 nM (active).
`CC1=NN=C(c2ccc(N)cc2)c2cc3c(cc2C1)OCO3`: in assay [12], the Potency result is “inactive”. In addition, the outcome in assay [13], in assay [14] and in [15] was inactive.
On to `COc1nn(CSP(=S)(OC)OC)c(=O)s1`, for which, in assay [5], the result was inactive. For the same compound, in [6], the Potency result was “inactive”.
Regarding `CCOP(=O)(NC(C)C)Oc1ccc(SC)c(C)c1` (stereo not given), the compound was classed as inactive in [5] and in assay [7]. Also, the Potency entry in assay [6] is “inactive”.
On to `C1CCC(NC2CCCCC2)CC1`, for which the outcome in assay [5] and in assay [7] was inactive. Besides, the Potency result in [6], in assay [8], in assay [9], in assay [10] and in [11] was “inactive” throughout.
For `CC(C)NC(C)Cc1ccc(I)cc1` (stereo not given), the Potency entry in assay [12], in assay [9] and in assay [11] was “inactive” throughout. Moreover, the outcome in assay [13] and in [14] was inactive.
For the compound `Cc1cc(O)ccc1Cl`, the outcome in assay [5] and in assay [7] was inactive. Further, the Potency result in [6], in assay [8], in assay [9], in assay [10] and in assay [11] was “inactive” throughout.
In the case of `NCc1cc(=O)[nH]o1`, the Potency result in assay [12] is “inactive”. In addition, the result in assay [13], in [14] and in assay [15] was inactive.
Regarding `C[C@@H]1O[C@H](C[N+](C)(C)C)C[C@H]1O`, the Potency entry in [12] was “inactive”. Also, the call in [13], in assay [14] and in assay [15] was inactive.
Consider `O=C(O)c1cc(Oc2ccc(C(F)(F)F)cc2Cl)ccc1[N+](=O)[O-]`, for which the call in assay [5], in [7] and in assay [15] was inactive.
As for `CC(C)NCC(O)c1ccc([N+](=O)[O-])cc1` (stereo not given), the compound was called inactive in [5], in assay [7] and in [15]. In assay [6], the Potency entry was “inactive”.
